High-throughput results as filed in PubChem.
HSV replic up: HSV replication enhancement | 220,000 compounds, 0.005% hits | maximum fold increase | HSV replication augmentation in cells, fold increase; in the data active = maximum fold increase above about 1.5; inconclusive = no clear call, values can overlap the other calls; tested in PC3 cells
Wee1 degr inh: inhibitors of human Wee1 degradation; 220,000 compounds, 1.2% hits; reporter increase, % at 5 µM; P30291; AID 1321; HeLa Luc-Wee1K328M stability, luciferase luminescence; 100% = proteasome inhibitor MG132 effect;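 active = activation above the mean of all tested compounds plus 3 SD, set per screening run, cut at about 8.8% in these data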;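 also: cells exposed to compound for 20 h before luminescence read; 0% = DMSO alone and 100% = MG132 at 30 µM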
Target sequence (P30291 whole entry K328M): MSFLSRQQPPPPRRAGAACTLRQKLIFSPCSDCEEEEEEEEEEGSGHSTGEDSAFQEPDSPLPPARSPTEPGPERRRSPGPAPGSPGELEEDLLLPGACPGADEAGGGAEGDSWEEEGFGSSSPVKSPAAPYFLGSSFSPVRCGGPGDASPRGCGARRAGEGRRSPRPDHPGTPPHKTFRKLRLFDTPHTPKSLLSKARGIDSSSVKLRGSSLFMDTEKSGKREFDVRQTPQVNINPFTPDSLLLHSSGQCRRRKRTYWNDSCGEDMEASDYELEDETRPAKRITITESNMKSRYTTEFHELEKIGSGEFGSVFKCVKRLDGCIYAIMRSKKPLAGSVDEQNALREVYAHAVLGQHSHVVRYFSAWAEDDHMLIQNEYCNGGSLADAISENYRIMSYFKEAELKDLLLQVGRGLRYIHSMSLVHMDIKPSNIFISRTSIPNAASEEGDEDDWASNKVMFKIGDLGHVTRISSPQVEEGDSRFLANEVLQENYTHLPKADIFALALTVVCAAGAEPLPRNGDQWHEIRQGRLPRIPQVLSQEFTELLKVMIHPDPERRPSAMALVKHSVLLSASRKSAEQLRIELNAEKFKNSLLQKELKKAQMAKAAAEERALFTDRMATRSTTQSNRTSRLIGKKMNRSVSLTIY
Hsp70 activator: Hsp70 transcriptional activation, primary screen; activation, % at 10 µM; 200,000 compounds, 0.04% hits; HeLa Hsp70 promoter luciferase reporter, luminescence; scaled: vehicle 0, proteasome-inhibitor control 100%;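 active = activation above the mean across all tested compounds plus 3 SD, cutoff set per campaign, cut at about 5.5% in these data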;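 also: 100% = MG132 at 30 µM as the positive control and 0% = DMSO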
p97 ATPase inh: human p97 ATPase inhibition; P55072; recombinant p97 ATPase, Kinase-Glo ATP luminescence, 3 h; inhibition, % at 8 µM; 220,000 compounds, 0.42% hits; AID 1481; in the data active = inhibition above about 15%;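 also: 0% = DMSO vehicle and 100% = wells lacking enzyme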
Redox H2O2 prof: compounds producing H2O2 with reducing agent – biochemical, NIH compound library profiling, artefact control for MLSCN library redox annotation, primary screen. activation, % at 10 µM. 200,000 compounds, 0.03% hits. DTT-dependent redox cycling H2O2, phenol red/HRP absorbance; 100% = 100 µM peroxide control, 0% = buffer. AID 878;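 active = activation of at least 50% relative to the plate's high and low controls in the primary single-dose screen; inactive = activation below 50%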;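 also: compound incubated with DTT at 0.8 mM final as the reducing agent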
p97 confirm: human p97 ATPase inhibition, confirmation | shares compounds with p97 ATPase inh | recombinant p97 ATPase, Kinase-Glo ATP luminescence | 760 compounds, 44% hits | inhibition, % at 8 µM;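 active = percent inhibition of p97 ATPase above a set limit, the primary screen's mean plus 3 SD, cut at about 15% in these data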;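 also: 0% = DMSO wells and 100% = wells lacking p97 protein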
Starred values were filed as active, the others as inactive. Most compounds without a hit are left out; they make up all but 1.6% or so of the library.

How did CCCCn1nc2cc(C(=O)NCc3ccc(OC(F)(F)F)cc3)ccc2c1OC do in these assays?
HSV replic up: inactive; Wee1 degr inh: -2; Hsp70 activator: 0; p97 ATPase inh: 16*; Redox H2O2 prof: 2; p97 confirm: 3

What do the screens show for `CN=C(N)NC(=O)Nc1c(C)cccc1C`?
HSV replic up: inactive; Wee1 degr inh: -3; p97 ATPase inh: 15*; p97 confirm: 7

Results for c1ccc(CNc2nc(NCc3ccccc3)c3ccccc3n2)cc1 ?
HSV replic up: inactive; Wee1 degr inh: -2; p97 ATPase inh: 44*; p97 confirm: 41*

What do the screens show for `NNC(=O)c1ccc(CN2C(=O)c3cccc4cccc2c34)cc1`?
HSV replic up: inactive; Wee1 degr inh: 2; Hsp70 activator: 0; p97 ATPase inh: 4; Redox H2O2 prof: -1

How did O=C1C=C(Nc2ccccc2)c2ccccc2C1=O do in these assays?
HSV replic up: inactive; Wee1 degr inh: -2; Hsp70 activator: 0; p97 ATPase inh: 10; Redox H2O2 prof: 4

Results for Cc1ccc(CNC(=O)C2CCC(=O)N2C2CCCCC2)cc1 (configuration not stated) ?
HSV replic up: inactive; Wee1 degr inh: 0; Hsp70 activator: 0; p97 ATPase inh: 1; Redox H2O2 prof: -1

Results for CCOC(=O)NC(=O)CSc1nc2ccccc2[nH]1 ?
HSV replic up: inactive; Wee1 degr inh: -1; Hsp70 activator: 0; p97 ATPase inh: 16*; Redox H2O2 prof: 0; p97 confirm: 6

Results for CC(C)(C)Nc1nc(NC(C)(C)C)nc(-n2ccnc2)n1 ?
HSV replic up: inactive; Wee1 degr inh: 0; Hsp70 activator: 0; p97 ATPase inh: 15*; Redox H2O2 prof: 1; p97 confirm: 10

What do the screens show for `O=C(CNC(=O)c1cccc(F)c1)OCC(=O)N1CCN(C(=O)c2ccco2)CC1`?
HSV replic up: inactive; Wee1 degr inh: -2; p97 ATPase inh: 7

What do the screens show for `COc1ccc(N(C)C(=O)c2oc(=O)c3ccccc3c2-c2ccccc2)c(OC)c1`?
HSV replic up: inactive; Wee1 degr inh: -3; p97 ATPase inh: -5

What do the screens show for `O=C(COC(=O)c1ccccc1Oc1ccccc1)NC1CC1`?
HSV replic up: inactive; Wee1 degr inh: -5; Hsp70 activator: 0; p97 ATPase inh: 2; Redox H2O2 prof: -1

What do the screens show for `Cn1nnc2cc(C(=O)N3CCSCC3)ccc21`?
HSV replic up: inactive; Wee1 degr inh: 1; Hsp70 activator: 0; p97 ATPase inh: 17*; Redox H2O2 prof: 2; p97 confirm: 7

What do the screens show for `Cc1cc(=O)[nH]c2ccc(Cl)cc12`?
HSV replic up: inactive; Wee1 degr inh: -2; Hsp70 activator: 0; p97 ATPase inh: 16*; Redox H2O2 prof: 0; p97 confirm: 3

Results for O=[N+]([O-])c1c(-c2cn[nH]c2)n[nH]c1-c1cn[nH]c1 ?
HSV replic up: inactive; Wee1 degr inh: -2; p97 ATPase inh: 25*; p97 confirm: 36*

Results for Nc1ncnc2oc(-c3ccco3)c(-c3ccco3)c12 ?
HSV replic up: inactive; Wee1 degr inh: -1; Hsp70 activator: 0; p97 ATPase inh: 17*; Redox H2O2 prof: 2; p97 confirm: 13

Results for COCCn1c(=O)[nH]c2cc(C(=O)NCCN3CCN(c4ccc(OC)cc4)CC3)ccc2c1=O ?
HSV replic up: inactive; Wee1 degr inh: -2; Hsp70 activator: 0; p97 ATPase inh: 1; Redox H2O2 prof: 2

Results for CCn1cc(SCC(=O)N2CCOCC2)c2ccccc21 ?
HSV replic up: inactive; Wee1 degr inh: 7; Hsp70 activator: 0; p97 ATPase inh: -3; Redox H2O2 prof: 0

How did COc1ccc(C(=O)Nc2nc3ccccc3[nH]2)cc1OC do in these assays?
HSV replic up: inactive; Wee1 degr inh: 1; Hsp70 activator: 0; p97 ATPase inh: 4; Redox H2O2 prof: 1

How did COc1cc(/C=C2\C(=O)N(CCC#N)N=C2C)ccc1OCC(=O)Nc1ccccc1 do in these assays?
HSV replic up: inactive; Wee1 degr inh: 2; Hsp70 activator: 0; p97 ATPase inh: 29*; Redox H2O2 prof: 0; p97 confirm: 4

Results for Cc1cc(N)ccc1-n1c(C)ccc1C ?
HSV replic up: inactive; Wee1 degr inh: -3; Hsp70 activator: 0; p97 ATPase inh: 3; Redox H2O2 prof: 0

What do the screens show for `Cc1ccc2c(c1)C=CC(C)(C)S2=O` (configuration not stated)?
HSV replic up: inactive; Wee1 degr inh: 2; Hsp70 activator: 0; p97 ATPase inh: -4; Redox H2O2 prof: 0

What do the screens show for `COC(=O)COc1ccc(=O)n(-c2ccccc2)n1`?
HSV replic up: inactive; Wee1 degr inh: -1; Hsp70 activator: 0; p97 ATPase inh: 18*; Redox H2O2 prof: 0; p97 confirm: 5

What do the screens show for `COc1cccc(Nc2nc(N)nc(CCl)n2)c1`?
HSV replic up: inactive; Wee1 degr inh: -1; p97 ATPase inh: 18*; p97 confirm: 17*

Results for C#CCOCCOCCOCCNc1nc(N2CCN(C(=O)C(Cc3ccc(O)cc3)n3cc(C(N)CC(C)C)nn3)CC2)nc(N2CCN(C(=O)C(Cc3cc4ccccc4[nH]3)n3cc(C(N)Cc4ccc(O)cc4)nn3)CC2)n1 (configuration not stated) ?
HSV replic up: inactive; Wee1 degr inh: 2; Hsp70 activator: 0; p97 ATPase inh: 19*; Redox H2O2 prof: -1; p97 confirm: 20*

What do the screens show for `Cc1cc(/C=C2\NC(=O)NC2=O)c(C)n1-c1ccc(N2CCOCC2)cc1`?
HSV replic up: inactive; Wee1 degr inh: 0; p97 ATPase inh: 17*; p97 confirm: 9

What do the screens show for `COc1ccccc1-c1nnc(NC(=O)C(C)SC2=NCCS2)s1` (configuration not stated)?
HSV replic up: inactive; Wee1 degr inh: -3; Hsp70 activator: 0; p97 ATPase inh: 17*; Redox H2O2 prof: -1; p97 confirm: 20*

What do the screens show for `COC(=O)c1ccc(/C=C/C(=O)c2ccc(OC)cc2)cc1`?
HSV replic up: inactive; Wee1 degr inh: -1; Hsp70 activator: 0; p97 ATPase inh: 4; Redox H2O2 prof: -4

Results for O=C(CCl)Nc1cccc(-c2cnc3ccccc3n2)c1 ?
HSV replic up: inactive; Wee1 degr inh: 0; Hsp70 activator: 0; p97 ATPase inh: 18*; Redox H2O2 prof: 0; p97 confirm: 35*

Results for O=C(CNC(=O)c1ccco1)NCC(=O)OCc1cccc(Cl)c1 ?
HSV replic up: inactive; Wee1 degr inh: 2; Hsp70 activator: 0; p97 ATPase inh: 4; Redox H2O2 prof: 2

What do the screens show for `CC(C)(C)c1cc(=O)n(-c2ccccc2)[nH]1`?
HSV replic up: inactive; Wee1 degr inh: 4; Hsp70 activator: 0; p97 ATPase inh: 34*; Redox H2O2 prof: -1; p97 confirm: 7

Results for CCOCCCNc1nc2nc3ccc(C)cn3c(=O)c2cc1C(=O)NCC1CCCO1 (configuration not stated) ?
HSV replic up: inactive; Wee1 degr inh: 0; Hsp70 activator: 0; p97 ATPase inh: 3; Redox H2O2 prof: 0

Results for COC(=O)C1=C(N)Oc2c(oc(CO)cc2=O)C1c1ccccc1F (configuration not stated) ?
HSV replic up: inactive; Wee1 degr inh: -3; Hsp70 activator: 0; p97 ATPase inh: -6; Redox H2O2 prof: 3
